Laboratory results taken from PubChem BioAssay (NCATS).
Records with an inconclusive call do not appear. Calls of active or inactive are those of the source. Unless noted, calls follow the shape of the dose curve; as a rule, active = well fitted curve in the direction sought with a large enough effect; inconclusive = small, poorly fitted or top-dose-only effect, or another doubt; inactive = no such curve, though single readings can be large; an effect the other way counts as inactive or inconclusive.

What was measured:
[1] = target: Lysosomal acid glucosylceramidase (Homo sapiens) (UniProt P04062); assay: Glucocerebrosidase-p2 (AID 348; in the data active = potency below about 10 µM; also: potency is read from the fitted curve at half-maximal effect); settings: purified GBA, blue fluorogenic substrate, 40 min
Summary of the method: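 Compounds titrated from 0.6 nM upwards against 0.2 nM enzyme in pH 5.9 citric acid/KH2PO4, taurocholate, tween-20; blue fluorogenic substrate 80 uM, 40 min room temperature, stopped and read Ex 365/Em 440 for AC50.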

[2] = AP1 Signaling Pathway (AID 357; active = well fitted curve in either direction with a large enough effect, not every such curve was filed as active;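 also: ME-180 reporter cells stimulated with EGF at its EC50 level; % is scaled to controls: 0 for no effect and ±100 for the full control effect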); settings: ME-180 AP-1-bla reporter, EGF-induced, beta-lactamase ratio, 5 h; at 7.69 µM (top of the series) unless noted
Summary of the method: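 Cells are seeded overnight, exposed to compound titrations and an EC50 level of EGF for 5 hours at 37 °C, then loaded with CCF4 dye for 2.5 hours. Beta-lactamase activity under the AP-1 element is read as a blue/green ratio.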

[3] = target: Cytochrome P450 1A2 (Homo sapiens) (UniProt P05177); assay: p450-cyp1a2 (AID 410; calls by dose curve; also: potency is read from the fitted curve at half-maximal effect); settings: recombinant CYP1A2, luciferin-ME demethylation, luminescence; series mostly up to 57 µM
Summary of the method: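 20nM CYP1A2 with 100uM Luciferin-ME (at Km) in 100mM KPO4; compound preincubated 10 min, NADPH regeneration added, 60 min at room temperature. Luciferin quantified by luminescence after detection reagent; normalized to 57 uM furafylline.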

[4] = NFAT Signaling Pathway (AID 444; active = well fitted curve in either direction with a large enough effect, not every such curve was filed as active;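 also: carbachol stimulus at about its EC50 of 1 µM final; % is scaled to controls: 0 for no effect and ±100 for the full control effect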); settings: Jurkat NFAT-bla M1, carbachol, beta-lactamase ratio, 5 h; at 7.69 µM (top of the series) unless noted
Summary of the method: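 Jurkat cells with NFAT-driven β-lactamase reporter and co-expressed M1 receptor, stimulated with carbachol (final 1 uM, ~EC50), compound titration, 5 h at 37 °C. CCF4 loaded 1 h at RT; 460/530 nm ratio gave %activity and AC50.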

[5] = Stat Signaling Pathway (AID 446; active = well fitted curve in either direction with a large enough effect, not every such curve was filed as active;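 also: ME-180 cervical cancer cells given 40 pM IL-6 alongside compound; SIE-controlled beta-lactamase reporter measured as 460/530 nm FRET emission ratio; % is scaled to controls: 0 for no effect and ±100 for the full control effect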); settings: ME-180 SIE beta-lactamase reporter, IL-6 stimulated, 5 h; at 7.69 µM (top of the series) unless noted
Summary of the method: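 ME-180 SIE-bla cells; overnight plating; cpd + IL-6 40 pM, 5 h, 37 C; LiveBLAzer 2.5 h RT; 460/530 nm emission ratio. Normalized to 300 pM IL-6 and 125 nM JAK inhibitor controls.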

[6] = target: Glucocorticoid receptor (Homo sapiens) (UniProt P04150); assay: GR-GFP Redistribution (AID 450;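 active = compounds whose dose series gives a full or clear partial fitted curve of increased nuclear translocation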; also: potency is read from the fitted curve at half-maximal effect); settings: U2OS GR-GFP nuclear translocation, laser cytometry, 2 h
[7] = target: Glucocorticoid receptor (Homo sapiens) (UniProt P04150); assay: GR-EFC Redistribution (AID 451; calls by dose curve; also: potency is read from the fitted curve at half-maximal effect); settings: CHO-K1 GR-EFC translocation, beta-gal luminescence, 2 h
Summary of the method: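 CHO-K1 cells expressing nuclear EA and GR-ED fragments of b-gal; compounds titrated up to 46 uM final, 2 h at 37 C. GR nuclear translocation read as complemented b-gal luminescence after 1 h RT detection.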

[8] = target: Mitogen-activated protein kinase 10 (Mus musculus) (UniProt Q61831); assay: JNK3 AlphaScreen Assay (AID 530; active = well fitted curve in either direction with a large enough effect, not every such curve was filed as active;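 also: kinase came from lysate of stimulated human HepG2 cells; signal reports phosphorylation of biotinylated GST-cJun 1-79 at Ser73 with 10 µM ATP; % is scaled to controls: 0 for no effect and ±100 for the full control effect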); settings: JNK3 lysate, c-Jun phosphorylation; series mostly up to 57.1 µM
Summary of the method: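 Pre-activated (IL-1β/TNFα) JNK3 in HepG2 lysates phosphorylates biotin-GST-cJun(1-79), 10 uM ATP; anti-phospho-cJun(Ser73) AlphaScreen read at room temperature, pH 7.6 Tris buffer. Compounds pre-incubated 15 min as titrations.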

[9] = target: 3',5'-cyclic-AMP phosphodiesterase 4B (Homo sapiens) (UniProt Q07343); assay: qHTS Assay for Inhibitors of PDE-IV (AID 607; active = well fitted activation curve with a large enough effect in the main read-out, with a control signal flat, not every such curve was filed as active; also: % of control where 0% means no effect); settings: HEK293 ACTOne CNG channel cells, membrane potential fluorescence; series mostly up to 22.9 µM
Summary of the method: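 ACTOne HEK293 cells carry a modified cAMP-gated CNG channel and express endogenous PDE4; plated 1000 cells/well, compounds up to 22.9 uM final. Membrane-potential dye fluorescence (ex 535/em 590) was read; parental cells received 10 uM forskolin + 100 uM RO 20-1724.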

[10] = qHTS Assay for Lipid Storage Modulators (AID 1519; calls by dose curve); settings: Drosophila S3 cells, BODIPY lipid droplet/cell ratio, laser cytometry, cells loaded with oleic acid; for activity change, negative = inhibition: at 57.5 µM (top of the series)
Summary of the method: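 Cells seeded at 5,000 per well were treated with compounds over a concentration series and loaded with oleic acid (400 uM, as added). Lipid droplet fluorescence (488 nm excitation, 500-530 nm channel) was read by laser-scanning cytometry and normalized to 20 uM Triacsin C.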

[11] = target: Dual specificity protein kinase CLK4 (Homo sapiens) (UniProt Q9HAZ1); assay: qHTS Assay for Inhibitors of CDC-like Kinase 4 (Kinase-Glo Assay) (AID 1770); settings: recombinant Clk4, Kinase-Glo ATP depletion luminescence; series mostly up to 66.7 µM; also: nearly all actives have a fitted effect of over 65% in size; also: potency is read from the fitted curve at half-maximal effect
Summary of the method: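 Recombinant human Clk4 (25 nM) phosphorylated RS repeat peptide (100 uM) with 1 uM ATP in Tris pH 7.5/MgCl2/EGTA/DTT/Triton buffer for 4.5 h at room temperature. Residual ATP was quantified by Kinase-Glo luciferase luminescence.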

[12] = target: Dual specificity protein kinase CLK4 (Homo sapiens) (UniProt Q9HAZ1); assay: qHTS Assay for Inhibitors of CDC-like Kinase 4 (ADP-Glo Assay) (AID 1771); settings: recombinant CLK4, ADP-Glo luminescence; series mostly up to 80 µM; also: nearly all actives have a fitted effect of over 70% in size; also: potency is read from the fitted curve at half-maximal effect
Summary of the method: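 25 nM Clk4 with 100 uM RS repeat peptide and 1 uM ATP (final) in buffer with 2 mM MgCl2, 0.5 mM EGTA, 2.5 mM DTT, 0.01% Triton X-100; 1 h at room temperature; ADP-Glo luminescence for ADP formed.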

[13] = target: Dual specificity protein kinase CLK4 (Homo sapiens) (UniProt Q9HAZ1); assay: qHTS Assay for Inhibitors of CDC-like Kinase 4 (ADP-FP Assay) (AID 1795); settings: Transcreener ADP fluorescence polarization; series mostly up to 50 µM; also: nearly all actives have a fitted effect of over 60% in size; also: potency is read from the fitted curve at half-maximal effect
Summary of the method: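 Recombinant human Clk4 (6.25 nM) phosphorylated RS repeat peptide (100 uM) with 1 uM ATP in Tris pH 7.5/MgCl2/EGTA/DTT/Triton buffer for one hour. ADP was quantified by Transcreener competitive fluorescence polarization against an ADP calibration curve.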

[14] = target: Ubiquitin carboxyl-terminal hydrolase 1 (Homo sapiens) (UniProt O94782); assay: Inhibitors of USP1/UAF1: Pilot qHTS (AID 504865); settings: purified USP1/UAF1, Ub-rhodamine cleavage fluorescence; series mostly up to 54.9 µM;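 also: rhodamine fluorescence freed from ubiquitin-rhodamine substrate followed over time; top concentration of the series differs between compounds; % is scaled to controls: 0 for no effect and ±100 for the full control effect; nearly all actives have a fitted effect of over 35% in size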
Summary of the method: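 USP1/UAF1 complex (1nM) preincubated with compound 15 min at room temperature, then Ub-Rho substrate (150nM final) added. Fluorescence read kinetically at 480/540 nm, 6 reads every 60 seconds. Buffer: 50mM HEPES pH 7.8, 0.5mM EDTA, 0.1 mg/ml BSA, 1mM TCEP, 0.01% Tween-20.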

[15] = Primary qHTS for small molecule stabilizers of the endoplasmic reticulum resident proteome: Secreted ER Calcium Modulated Protein (SERCaMP) assay (AID 1508630); settings: SH-SY5Y GLuc-SERCaMP (Gaussia luciferase released on ER calcium loss) secretion, thapsigargin, luminescence; series mostly up to 38.4 µM; also: % is scaled to controls: 0 for no effect and ±100 for the full control effect
Summary of the method: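 GLuc-SERCaMP-expressing SH-SY5Y cells, pretreated 16 h with compound, are challenged with thapsigargin to empty ER calcium stores; after 4 h, coelenterazine is added directly to the medium and luminescence is imaged.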

[16] = target: Cytochrome P450 3A4 (Homo sapiens) (UniProt P08684); assay: qHTS Assay for Inhibitors and Substrates of Cytochrome P450 3A4 (AID 884); settings: recombinant CYP3A4, Luciferin-PPXE luminescence; series mostly up to 57.1 µM; also: potency is read from the fitted curve at half-maximal effect; nearly all actives have a fitted effect of over 50% in size
Summary of the method: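 20 nM human CYP3A4 with 25 uM Luciferin-PPXE (at KM) in 200 mM KPO4, preincubated 10 min with compound; NADPH regeneration started a 60 min RT reaction. Luciferin detected by luminescence, normalized to 57 uM ketoconazole as full inhibition.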

[17] = target: Cytochrome P450 3A4 (Homo sapiens) (UniProt P08684); assay: qHTS Assay for Activators of Cytochrome P450 3A4 (AID 885); settings: recombinant CYP3A4, Luciferin-PPXE luminescence, 60 min; series mostly up to 57.1 µM; also: nearly all actives have a fitted effect of over 65% in size
Summary of the method: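 20nM CYP3A4 + 25uM Luciferin-PPXE (=KM), 200mM KPO4; cpd 10 min RT; NADPH regen, 60 min RT; stop w/ detection buffer, 20 min; luminescence. Normalized to 57 uM ketoconazole.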

[18] = target: Rap guanine nucleotide exchange factor 3 (Homo sapiens) (UniProt O95398); assay: Confirmatory qHTS for agonist of cAMP-regulated guanine nucleotide exchange factor 3 (EPAC1) (AID 1645881); settings: EPAC1 Rap1B BODIPY-GDP exchange fluorescence, 100% = cAMP control response; series mostly up to 154 µM;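 also: EPAC1 catalysed release of BODIPY-GDP from Rap1B seen as fluorescence loss; nearly all actives have a fitted effect of over 75% in size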
[19] = target: Rap guanine nucleotide exchange factor 4 (Homo sapiens) (UniProt Q8WZA2); assay: Confirmatory qHTS for agonist of cAMP-regulated guanine nucleotide exchange factor 4 (EPAC2) (AID 1645884); settings: EPAC2 GEF activity, Rap1B-BODIPY-GDP fluorescence, percent relative to cAMP agonist control; series mostly up to 154 µM;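 also: nucleotide exchange releases bodipy-GDP from Rap1 and this lowers its fluorescence; % is scaled to controls: 0 for no effect and ±100 for the full control effect; nearly all actives have a fitted effect of over 65% in size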
[20] = target: Rap guanine nucleotide exchange factor 4 (Homo sapiens) (UniProt Q8WZA2); assay: Confirmatory qHTS for antagonist of cAMP-regulated guanine nucleotide exchange factor 4 (EPAC2) (AID 1645885); settings: EPAC2 Rap1B-BODIPY-GDP exchange fluorescence, biochemical; series mostly up to 114 µM; also: potency is read from the fitted curve at half-maximal effect; nearly all actives have a fitted effect of over 25% in size
[21] = measured here: cell count channel max response
[22] = measured here: lipid channel max response

Chain of Ubiquitin carboxyl-terminal hydrolase 1 (Homo sapiens) (O94782 whole entry, looked up): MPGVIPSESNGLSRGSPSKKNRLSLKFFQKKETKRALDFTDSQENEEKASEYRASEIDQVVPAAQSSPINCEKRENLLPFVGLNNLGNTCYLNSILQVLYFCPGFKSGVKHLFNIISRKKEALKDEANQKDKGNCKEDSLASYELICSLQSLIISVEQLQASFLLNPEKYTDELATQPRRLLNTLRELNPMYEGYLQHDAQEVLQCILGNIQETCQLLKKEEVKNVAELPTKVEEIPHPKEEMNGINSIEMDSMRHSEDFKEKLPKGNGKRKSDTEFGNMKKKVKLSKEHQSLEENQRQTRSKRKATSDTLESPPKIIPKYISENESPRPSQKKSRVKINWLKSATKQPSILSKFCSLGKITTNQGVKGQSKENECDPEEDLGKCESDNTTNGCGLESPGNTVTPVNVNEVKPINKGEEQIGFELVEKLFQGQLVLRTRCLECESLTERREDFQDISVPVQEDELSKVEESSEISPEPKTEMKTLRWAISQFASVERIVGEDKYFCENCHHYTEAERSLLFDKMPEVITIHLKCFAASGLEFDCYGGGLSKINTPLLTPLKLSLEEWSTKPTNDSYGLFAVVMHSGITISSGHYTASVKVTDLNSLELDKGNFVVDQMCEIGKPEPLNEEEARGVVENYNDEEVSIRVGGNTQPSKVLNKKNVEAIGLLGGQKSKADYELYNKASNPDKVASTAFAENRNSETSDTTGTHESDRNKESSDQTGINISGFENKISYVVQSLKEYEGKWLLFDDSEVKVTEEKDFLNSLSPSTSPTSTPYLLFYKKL
Chain of Rap guanine nucleotide exchange factor 4 (Homo sapiens) (Q8WZA2 whole entry, looked up): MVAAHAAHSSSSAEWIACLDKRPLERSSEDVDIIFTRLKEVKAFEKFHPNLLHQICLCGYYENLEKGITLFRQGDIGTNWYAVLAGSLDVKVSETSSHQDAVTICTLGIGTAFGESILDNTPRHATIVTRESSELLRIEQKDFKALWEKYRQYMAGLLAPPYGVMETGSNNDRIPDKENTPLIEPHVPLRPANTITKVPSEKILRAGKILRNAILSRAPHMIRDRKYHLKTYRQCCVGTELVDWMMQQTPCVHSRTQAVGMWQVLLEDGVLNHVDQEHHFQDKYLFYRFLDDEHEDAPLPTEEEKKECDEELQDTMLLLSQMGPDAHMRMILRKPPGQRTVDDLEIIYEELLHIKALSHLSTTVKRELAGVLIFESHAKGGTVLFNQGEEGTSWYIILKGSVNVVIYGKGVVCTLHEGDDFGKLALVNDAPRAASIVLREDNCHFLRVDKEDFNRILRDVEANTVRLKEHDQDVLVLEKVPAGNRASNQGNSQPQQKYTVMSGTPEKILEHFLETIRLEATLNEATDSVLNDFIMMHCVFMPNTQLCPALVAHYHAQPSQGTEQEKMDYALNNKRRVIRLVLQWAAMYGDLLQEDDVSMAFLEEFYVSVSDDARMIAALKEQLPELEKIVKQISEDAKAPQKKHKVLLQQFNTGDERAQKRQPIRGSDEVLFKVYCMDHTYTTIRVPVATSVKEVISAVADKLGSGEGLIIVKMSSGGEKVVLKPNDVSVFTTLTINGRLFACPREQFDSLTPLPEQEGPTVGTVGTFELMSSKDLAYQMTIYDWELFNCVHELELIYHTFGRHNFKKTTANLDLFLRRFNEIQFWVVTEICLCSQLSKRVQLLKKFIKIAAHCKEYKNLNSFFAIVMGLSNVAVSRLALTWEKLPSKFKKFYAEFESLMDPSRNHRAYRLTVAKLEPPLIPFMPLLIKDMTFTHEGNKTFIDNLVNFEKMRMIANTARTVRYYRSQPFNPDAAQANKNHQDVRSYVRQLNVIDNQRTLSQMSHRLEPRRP
Chain of Lysosomal acid glucosylceramidase (Homo sapiens) (P04062 whole entry, looked up): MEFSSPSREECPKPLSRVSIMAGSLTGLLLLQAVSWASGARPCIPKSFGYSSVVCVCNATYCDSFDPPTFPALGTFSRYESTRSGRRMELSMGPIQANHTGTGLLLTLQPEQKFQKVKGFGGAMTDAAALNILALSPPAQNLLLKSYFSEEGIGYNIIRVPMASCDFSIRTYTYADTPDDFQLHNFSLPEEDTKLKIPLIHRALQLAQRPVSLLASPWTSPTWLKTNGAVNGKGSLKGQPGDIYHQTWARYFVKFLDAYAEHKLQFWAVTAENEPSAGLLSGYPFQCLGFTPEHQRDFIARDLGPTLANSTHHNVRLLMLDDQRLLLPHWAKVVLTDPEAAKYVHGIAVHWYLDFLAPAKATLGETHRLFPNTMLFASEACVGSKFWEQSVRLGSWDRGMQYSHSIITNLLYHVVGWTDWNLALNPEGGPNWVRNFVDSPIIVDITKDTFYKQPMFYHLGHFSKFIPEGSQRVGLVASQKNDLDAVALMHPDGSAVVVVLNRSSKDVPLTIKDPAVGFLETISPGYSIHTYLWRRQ
Chain of Cytochrome P450 3A4 (Homo sapiens) (P08684 whole entry, looked up): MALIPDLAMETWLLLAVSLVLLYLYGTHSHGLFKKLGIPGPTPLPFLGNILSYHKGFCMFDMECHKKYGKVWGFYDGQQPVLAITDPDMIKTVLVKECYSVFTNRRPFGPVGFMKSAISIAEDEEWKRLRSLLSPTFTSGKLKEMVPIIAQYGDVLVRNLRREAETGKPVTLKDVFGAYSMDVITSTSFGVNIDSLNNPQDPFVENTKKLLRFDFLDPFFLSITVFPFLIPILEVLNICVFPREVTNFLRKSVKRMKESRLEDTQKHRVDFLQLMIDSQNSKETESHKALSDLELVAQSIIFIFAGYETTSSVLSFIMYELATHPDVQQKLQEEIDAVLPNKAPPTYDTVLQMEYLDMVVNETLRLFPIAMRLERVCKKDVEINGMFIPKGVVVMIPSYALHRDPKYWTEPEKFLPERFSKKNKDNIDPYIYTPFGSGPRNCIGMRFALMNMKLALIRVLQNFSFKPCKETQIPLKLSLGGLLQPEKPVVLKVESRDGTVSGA
Chain of Dual specificity protein kinase CLK4 (Homo sapiens) (Q9HAZ1 whole entry, looked up): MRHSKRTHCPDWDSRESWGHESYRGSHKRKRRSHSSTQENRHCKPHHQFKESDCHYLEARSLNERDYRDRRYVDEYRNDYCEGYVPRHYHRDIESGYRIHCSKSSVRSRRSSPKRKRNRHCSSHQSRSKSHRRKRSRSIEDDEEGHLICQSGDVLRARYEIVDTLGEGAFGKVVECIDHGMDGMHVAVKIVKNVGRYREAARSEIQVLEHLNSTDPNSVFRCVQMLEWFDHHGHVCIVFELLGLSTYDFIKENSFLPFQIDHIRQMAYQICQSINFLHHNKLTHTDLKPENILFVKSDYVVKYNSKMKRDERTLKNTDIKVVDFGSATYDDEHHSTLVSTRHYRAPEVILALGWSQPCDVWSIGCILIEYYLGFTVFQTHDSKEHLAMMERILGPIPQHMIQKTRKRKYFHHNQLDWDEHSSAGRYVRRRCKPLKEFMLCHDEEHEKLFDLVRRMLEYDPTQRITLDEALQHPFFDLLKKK
Chain of Cytochrome P450 1A2 (Homo sapiens) (P05177 whole entry, looked up): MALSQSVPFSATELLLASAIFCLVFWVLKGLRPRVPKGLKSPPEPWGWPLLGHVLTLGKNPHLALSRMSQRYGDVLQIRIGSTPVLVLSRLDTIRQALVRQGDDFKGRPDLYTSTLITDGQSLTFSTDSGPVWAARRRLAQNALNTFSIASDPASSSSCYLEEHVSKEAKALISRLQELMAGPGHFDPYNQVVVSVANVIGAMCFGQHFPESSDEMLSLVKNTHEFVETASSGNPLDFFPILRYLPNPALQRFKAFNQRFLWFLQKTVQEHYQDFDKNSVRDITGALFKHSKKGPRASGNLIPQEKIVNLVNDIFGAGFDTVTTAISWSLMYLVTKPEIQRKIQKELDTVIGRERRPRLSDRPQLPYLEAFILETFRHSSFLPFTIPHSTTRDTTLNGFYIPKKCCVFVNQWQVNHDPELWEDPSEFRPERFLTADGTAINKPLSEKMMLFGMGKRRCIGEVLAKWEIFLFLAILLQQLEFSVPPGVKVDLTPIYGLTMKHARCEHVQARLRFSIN
Chain of Glucocorticoid receptor (Homo sapiens) (P04150 whole entry, looked up, the tested form may be a part): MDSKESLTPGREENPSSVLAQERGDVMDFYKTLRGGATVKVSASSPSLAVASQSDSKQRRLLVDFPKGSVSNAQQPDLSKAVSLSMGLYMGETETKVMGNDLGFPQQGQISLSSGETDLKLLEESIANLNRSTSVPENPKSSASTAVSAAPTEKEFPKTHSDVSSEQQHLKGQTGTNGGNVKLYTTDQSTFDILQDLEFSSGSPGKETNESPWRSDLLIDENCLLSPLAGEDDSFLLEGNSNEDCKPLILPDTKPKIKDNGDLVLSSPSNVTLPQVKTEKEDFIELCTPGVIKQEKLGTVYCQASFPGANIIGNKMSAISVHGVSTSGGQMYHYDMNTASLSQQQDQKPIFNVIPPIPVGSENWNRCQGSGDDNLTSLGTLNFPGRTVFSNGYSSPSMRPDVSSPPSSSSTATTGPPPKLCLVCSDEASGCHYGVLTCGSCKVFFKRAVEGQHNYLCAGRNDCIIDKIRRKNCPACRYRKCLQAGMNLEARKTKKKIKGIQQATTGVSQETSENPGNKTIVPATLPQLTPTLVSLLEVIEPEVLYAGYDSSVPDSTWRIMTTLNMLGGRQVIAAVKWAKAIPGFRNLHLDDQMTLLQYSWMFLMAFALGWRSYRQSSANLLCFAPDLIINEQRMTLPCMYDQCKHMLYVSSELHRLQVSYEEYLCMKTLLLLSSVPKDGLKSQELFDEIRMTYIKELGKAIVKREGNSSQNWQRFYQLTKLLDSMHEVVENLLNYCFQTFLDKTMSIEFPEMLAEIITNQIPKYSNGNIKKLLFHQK

CN(C)c1ncc2nc(-c3ccc(F)cc3)c(=O)n(C)c2n1
18.3%: max response [10, 21]
28.6%: max response [10, 22]
active: Potency [3] 1.58 µM
inactive: Potency [1] > 11.4 µM | activity change, negative = inhibition [2] -9.27% | activity change, negative = inhibition [4] 2.27% | activity, negative = inhibition [5] -9.34% | Potency [6] > 9.22 µM | Potency [7] > 46 µM | outcome [8] | Potency [9] | activity change, negative = inhibition [10] 8.24% | Potency [11] | Potency [12] | Potency [13] | Potency [14] | Potency [15]

COCCNc1ncnc2ccc(-c3ccoc3)cc12
3.39%: max response [10, 22]
active: Potency [3] 15.8 µM | Potency [11] 0.891 µM | Potency [12] 1 µM | Potency [13] 0.224 µM
6.14%: max response [10, 21]
inactive: Potency [1] > 11.4 µM | activity change, negative = inhibition [2] -23.8% | activity change, negative = inhibition [4] 11.2% | activity, negative = inhibition [5] -12.8% | Potency [6] > 46 µM | Potency [7] > 46 µM | outcome [8] | Potency [9] | activity change, negative = inhibition [10] 0.0459% | Potency [14] | Potency [15]

COc1ccccc1CNc1ccnc(-c2ccc3c(c2)OCO3)n1
active: Potency [3] 0.631 µM | Potency [16] 1.58 µM | Potency [20] 17.5 µM
inactive: activity change, negative = inhibition [2] -17.7% | activity change, negative = inhibition [4] -13.2% | activity, negative = inhibition [5] -21.3% | Potency [6] > 46 µM | Potency [7] > 46 µM | outcome [8] | Potency [17] | activity change, negative = inhibition [10] 9.28% | Potency [15] | outcome [18] | outcome [19]
-4.95%: max response [10, 22]
-12.3%: max response [10, 21]

Cn1cc(-c2nc3cncnc3n(Cc3ccc(F)cc3)c2=O)c2ccccc21
20.1%: max response [10, 22]
inactive: Potency [1] > 11.4 µM | activity change, negative = inhibition [2] -19.3% | activity change, negative = inhibition [4] -18.4% | activity, negative = inhibition [5] -7.96% | Potency [6] > 9.22 µM | Potency [7] > 46 µM | outcome [8] | activity change, negative = inhibition [10] 6.13% | Potency [11] | Potency [12] | Potency [13] | Potency [14] | Potency [15]
15.3%: max response [10, 21]
active: Potency [3] 1.26 µM

O=c1c(-c2cc(F)cc(F)c2)nc2cnc(N3CCNCC3)nc2n1Cc1cccs1
inactive: Potency [1] > 11.4 µM | Potency [6] > 9.22 µM | Potency [7] > 46 µM | outcome [8] | Potency [17] | activity change, negative = inhibition [10] -29.8% | Potency [15] | outcome [18]
active: activity change, negative = inhibition [2] 98% [activator] | Potency [20] 55.5 µM
-11.3%: max response [10, 21]
-33.5%: max response [10, 22]
